Results published in PubChem BioAssay (Tox21).
“And” between values parts separate entries of the source, which are not always exact repeats. Equal values may be shown once. Records with an inconclusive call do not appear. Entries that show only a call come without a potency. Where a structure was tested more than once in an assay, its records may differ in their call. The source made the active and inactive calls. Unless noted, calls come from the whole dose curve; as a rule, active = well fitted curve in the direction sought with a large enough effect in the repeat runs; inconclusive = weak or mixed curves; inactive = no such curve, though single readings can be large; an effect the other way counts as inactive or inconclusive.

How the values were obtained:
[1] = qHTS assay to identify small molecule agonists of the vitamin D receptor (VDR) signaling pathway - cell viability counter screen (AID 743224); conditions: VDR-bla HEK293T viability, CellTiter-Glo luminescence, 16 h; series mostly up to 62.6 µM; note: nearly all actives have a fitted effect of over 50% in size; note: potency is the fitted concentration of half-maximal effect
Outline: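 CellTiter-Glo viability readout on VDR-bla cells, measured after 16 h of compound treatment at 37C in the same wells.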

[2] = qHTS assay to identify small molecule antagonists of the vitamin D receptor (VDR) signaling pathway - cell viability counter screen (AID 743225); conditions: VDR-bla HEK293T viability, CellTiter-Glo luminescence, 16 h; series mostly up to 61 µM; note: nearly all actives have a fitted effect of over 50% in size; note: potency is the fitted concentration of half-maximal effect
Outline: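 Read-out: CellTiter-Glo luminescence measured 30 min after reagent addition at room temperature. Cells were VDR-bla HEK 293T exposed 16 h at 37C, 5% CO2, to compound with 3 nM final calcitriol agonist.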

[3] = qHTS assay to identify small molecule agonists of the NFkB signaling pathway (AID 1159509; active = well fitted curve in the direction sought with a large enough effect in the signal ratio in the repeat runs, not every such curve was filed as active; the % refers to the signal ratio); conditions: NFkB-bla ME-180 cells, beta-lactamase FRET ratio, 5 h; series mostly up to 61 µM
Outline: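 Beta-lactamase reporter assay run in quantitative high-throughput format on an NF-kB-responsive ME-180 line, with 5 hr compound treatment and a FRET-based blue/green fluorescence readout.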

[4] = qHTS assay to identify small molecule agonists of the NFkB signaling pathway - cell viability counter screen (AID 1159515; calls by dose curve; note: nearly all actives have a fitted effect of over 55% in size); conditions: NFkB-bla ME-180 viability, CellTiter-Glo luminescence, 5 h; series mostly up to 61 µM
Outline: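 Tox21 library compounds were tested for cytotoxicity against NFkB-bla ME-180 cells during a 5 hr exposure at 37 C. CellTiter-Glo luminescence served as the viability read-out.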

[5] = qHTS assay to identify small molecule agonists of the endoplasmic reticulum stress response signaling pathway (AID 1159516; active = well fitted activation curve with a large enough effect in the signal ratio in the repeat runs, not every such curve was filed as active; the % refers to the signal ratio); conditions: ESRE-bla HeLa, ER stress beta-lactamase reporter, 5 h; series mostly up to 61 µM
Outline: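 Fluorescence at 460 and 530 nm (405 nm excitation) reports beta-lactamase from an ER stress response element in HeLa cells treated 5 hr at 37 C.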

[6] = qHTS assay to identify small molecule antagonists of the retinoid-related orphan receptor gamma (ROR-gamma) signaling pathway - cell viability counter screen (AID 1159520); conditions: Tet-on RORgamma CHO cells viability, ATP luminescence, 16 h; series mostly up to 92.4 µM; note: nearly all actives have a fitted effect of over 50% in size; note: potency is the fitted concentration of half-maximal effect
Outline: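 Tet-on ROR gamma CHO cells (1,000/well) were plated 4 hr, given compounds in DMSO for 2 hr at 37 C, then induced with 1 uM final doxycycline for 16 hr. Viability was read as ATP by CellTiter-Glo luminescence after 30 min.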

[7] = target: Nuclear receptor ROR-gamma (Homo sapiens) (UniProt P51449); experiment: qHTS assay to identify small molecule antagonists of the retinoid-related orphan receptor gamma (ROR-gamma) signaling pathway (AID 1159521; note: nearly all actives have a fitted effect of over 50% in size; note: potency is the fitted concentration of half-maximal effect); conditions: Tet-on RORgamma CHO cells, RORE-luciferase, 16 h; series mostly up to 92.4 µM
Outline: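 CHO Tet-on RORγ, RORE-luc reporter. Cpd 2 h pre-incubation, then dox hyclate 1 uM final, 16 h, 37 C/5% CO2. ONE-Glo luminescence; decrease = antagonist.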

[8] = qHTS assay to identify small molecule agonists of the AP-1 signaling pathway - cell viability counter screen (AID 1159525; calls by dose curve; note: nearly all actives have a fitted effect of over 55% in size); conditions: ME-180 AP-1-bla cells viability, ATP luminescence, 5 h; series mostly up to 76.8 µM
Outline: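 Each titration point was normalised to DMSO and tetra n-octyl ammonium bromide controls. The read was Cell Titer Glo luminescence after 30 min at RT, following 5 h compound exposure of ME-180 AP-1-bla cells at 37 °C.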

[9] = qHTS assay to identify small molecule agonists of the endoplasmic reticulum stress response signaling pathway - cell viability counter screen (AID 1159517; calls by dose curve; note: nearly all actives have a fitted effect of over 50% in size; note: potency is the fitted concentration of half-maximal effect); conditions: ESRE-bla HeLa viability, CellTiter-Glo luminescence, 5 h; series mostly up to 61 µM
Outline: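 Cytotoxicity of test compounds toward ESRE-bla HeLa cells was assessed after 5 hr exposure. The luminescent CellTiter-Glo signal was measured 30 min after reagent addition.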

[10] = qHTS assay to identify small molecule agonists of the AP-1 signaling pathway (AID 1159526; calls by dose curve); conditions: ME-180 (cervical carcinoma) AP-1-bla reporter, beta-lactamase FRET ratio, 5 h; series mostly up to 76.8 µM

SMILES	Potency [1]	Potency [2]	outcome [3]	Potency [4]	Potency [5]	Potency [6]	Potency [7]	Potency [8]	Potency [9]	outcome [10]	viability change, negative = cytotoxic [8]	activation [10]
CNCCCC12CCC(c3ccccc31)c1ccccc12	21.9 µM (active) and inactive	15.5 µM (active)	inactive	inactive	inactive	61.1 µM (active) and inactive	34.4 µM (active) and inactive	inactive	–	–	–	–
Nc1ccccc1N	inactive	inactive	inactive	inactive	–	inactive	inactive	–	inactive	inactive	–	–
CCOC(=O)C(C#N)=C(c1ccccc1)c1ccccc1	inactive	inactive	inactive	inactive	inactive	inactive	–	inactive	inactive	inactive	–	–
Cc1cccc([N+](=O)[O-])c1C	inactive	inactive	inactive	inactive	inactive	inactive	–	–	inactive	inactive	–	–
CC(=O)O[C@]1(C(C)=O)CC[C@H]2[C@@H]3C=C(Cl)C4=CC(=O)[C@@H]5C[C@@H]5[C@]4(C)[C@H]3CC[C@@]21C	48.9 µM (active) and inactive	inactive	inactive	inactive	inactive	inactive	–	inactive	inactive	inactive	–	–
O=P(O)(O)O	inactive	inactive and 5.49 µM (active)	inactive	inactive	inactive	inactive	inactive	–	inactive	inactive	–	–
c1ccc2cc(Nc3ccc(Nc4ccc5ccccc5c4)cc3)ccc2c1	inactive	inactive	inactive	inactive	–	inactive	inactive	inactive	inactive	inactive	–	–
COc1cc([C@@H]2c3cc4c(cc3[C@H](O)[C@H]3COC(=O)[C@H]23)OCO4)cc(OC)c1OC	inactive	inactive	inactive	inactive	–	inactive	30.6 nM (active)	inactive	inactive	–	–	–
OC1CCCCCCCCCCC1	inactive	inactive	inactive	inactive	–	inactive	inactive	inactive	inactive	–	–	–
Cc1ccc(C(=O)c2cc(O)c(O)c([N+](=O)[O-])c2)cc1	–	inactive	inactive	inactive	inactive	inactive	27.3 µM (active) and 26.6 µM (active)	–	inactive	inactive	–	–
S=C(NC1CCCCC1)NC1CCCCC1	24.5 µM (active)	inactive	inactive	inactive	–	inactive	48600 nM (active)	inactive	inactive	–	–	–
O=C=Nc1ccc(Cc2ccc(N=C=O)cc2)cc1	inactive	inactive	inactive	inactive	–	inactive	inactive	inactive	inactive	inactive	–	–
O=C(COc1ccc(Cl)cc1)N1CCN(Cc2ccc3c(c2)OCO3)CC1	inactive	inactive	inactive	inactive	inactive	inactive	inactive	–	inactive	inactive	–	–
CCCCOCCOCCOCCO	inactive	inactive	inactive	inactive	inactive	inactive	inactive	inactive	–	inactive	–	–
O=C1c2cccc(O)c2C(=O)c2c(O)cccc21	inactive	inactive	inactive	inactive	–	inactive	inactive	–	inactive	–	–	–
O=CCCCC=O	inactive	inactive	inactive	inactive	–	61.1 µM (active)	29.6 µM (active) and inactive	inactive	54.9 µM (active)	inactive	–	–
OCCO	inactive	inactive	inactive	inactive	inactive	inactive	–	inactive	inactive	inactive	–	–
CC(C)OC=O	52 µM (active) and inactive	inactive	inactive	inactive	inactive	inactive	inactive	–	inactive	inactive	–	–
O=C1OC2(c3cc(Br)c(O)c(Br)c3Oc3c2cc(Br)c(O)c3Br)c2c(Cl)c(Cl)c(Cl)c(Cl)c21	inactive	inactive	inactive	inactive	–	inactive	–	inactive	inactive	inactive	–	–
COc1ccc(C(=O)CC(=O)c2ccc(C(C)(C)C)cc2)cc1	inactive	inactive	inactive	inactive	inactive	inactive	–	inactive	inactive	inactive	–	–
Oc1ccc(O)cc1	inactive	inactive	inactive	–	–	–	21.6 µM (active) and 38.6 µM (active) and 23.7 µM (active)	inactive	inactive	inactive	–	–
CC1=CCC(C(C)(C)O)CC1 (stereo unspecified)	inactive	inactive	inactive	inactive	inactive	inactive	–	inactive	inactive	inactive	–	–
O=C(Nc1ccc([N+](=O)[O-])cc1Cl)c1cc(Cl)ccc1O	549 nM (active) and 651 nM (active)	–	inactive	inactive	–	1.54 µM (active) and 920 nM (active)	inactive	–	–	–	2.04% [at 15.8 µM] (inactive)	4.2% [at 15.8 µM] (inactive)
CC(=O)Oc1ccccc1C(=O)Nc1ncc([N+](=O)[O-])s1	12.6 µM (active)	–	inactive	inactive	–	3.93 µM (active) and 5.31 µM (active)	inactive	inactive	889 nM (active) and inactive	inactive	–	–
